For 21 molecules, growth inhibition, inhibition and outcome results are on record in PubChem BioAssay.

Broadly, the inhibition is the drop in the measured response relative to a control, in per cent.

Test [1] in a line: antimalarial activity against Dd2 strain (AID 2302;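 active = growth inhibition above 50% at the single 2 µM test dose, taken to imply half-maximal potency below 2 µM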;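 also: 0% = DMSO untreated growth and 100% = chloroquine plus artemisinin killed control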). As to conditions: P. falciparum Dd2 in RBCs, LDH growth readout, 72 h; at 2 µM; stronger effect = higher value.
Test [2] is described as follows: HepG2 cytotoxicity, primary screen, cytotoxicity control for P. falciparum antimalarial project, cell-based, ATP luminescence (AID 2303;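 active = inhibition above 50%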;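 also: 0% = DMSO wells and 100% = digitonin-killed cells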). The conditions noted are these: HepG2 viability, 24-48 h, at 10 µM, stronger effect = higher value.
In test [3] the target is L-lactate dehydrogenase (Plasmodium falciparum (isolate CDC / Honduras)) (UniProt Q27743). Briefly: PfLDH activity inhibition – cell lysate, 3D7 strain, counter-screen for P. falciparum growth inhibition project (AID 2304).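 Also: 0% = vehicle and 100% = reference inhibitor.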 As to conditions: P. falciparum 3D7 crude extract, LDH APAD/NBT absorbance; at 2 µM; stronger effect = higher value. On the technique in general: A counterscreen serves to expose hits that act by an unwanted route or on another target.

Test [4] is described as follows: inhibition of 3D7 malaria parasite growth – strain 3D7 (AID 2306).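 Also: 0% = DMSO wells and 100% = chloroquine plus artemisinin control wells.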 As to conditions: P. falciparum 3D7 erythrocytic growth, LDH absorbance, 72 h; at 2 µM; stronger effect = higher value.
In test [5] the target is Calcium-dependent protein kinase 1 (Plasmodium falciparum (isolate 3D7)) (UniProt P62344). Briefly: PfCDPK1 kinase inhibitors, biochemical, TCAMS library (AID 1159585; cut-off not given, nearly all actives have IC50 up to about 0.98 µM;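 also: inhibitors leave more ATP so luminescence rises with inhibition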). The conditions noted are these: recombinant PfCDPK1, Kinase-Glo ATP depletion luminescence. Background: Kinase-Glo reads ATP consumption through a luciferase reaction.
For test [6], the target named is Plasmodium falciparum protein kinase 6 (PK6, PF3D7_1337100) (UniProt Q8IDW1). Briefly: PfPK6 kinase inhibitors, biochemical, TCAMS library (AID 1159586). The conditions noted are these: recombinant PfPK6, Kinase-Glo ATP depletion luminescence.
The target in test [7] is Protein kinase 7 (PK7), Plasmodium falciparum 3D7 (PF3D7_0213400) (UniProt Q7YTF7). Briefly: inhibition of Plasmodium PK7 catalytic activity – biochemical, TCAMS antimalarial set, Kinase-Glo luminescence (AID 1159587). As to conditions: recombinant PfPK7, Kinase-Glo ATP depletion luminescence.
The target in test [8] is Calcium-dependent protein kinase 4 (Plasmodium falciparum (isolate 3D7)) (UniProt Q8IBS5). Description: PfCDPK4 kinase inhibitors, biochemical, TCAMS library (AID 1159588; cut-off not given, nearly all actives have IC50 up to about 0.91 µM). As to conditions: recombinant PfCDPK4, Kinase-Glo ATP depletion luminescence.

Unmarked numbers belong to inactive results. For part of these data: Potency and affinity values are given separately. Active and inactive are the calls of the source. Unless noted, no rule for the calls is given here.

Plasmodium falciparum protein kinase 6 (PK6, PF3D7_1337100), sequence (Q8IDW1 1-305): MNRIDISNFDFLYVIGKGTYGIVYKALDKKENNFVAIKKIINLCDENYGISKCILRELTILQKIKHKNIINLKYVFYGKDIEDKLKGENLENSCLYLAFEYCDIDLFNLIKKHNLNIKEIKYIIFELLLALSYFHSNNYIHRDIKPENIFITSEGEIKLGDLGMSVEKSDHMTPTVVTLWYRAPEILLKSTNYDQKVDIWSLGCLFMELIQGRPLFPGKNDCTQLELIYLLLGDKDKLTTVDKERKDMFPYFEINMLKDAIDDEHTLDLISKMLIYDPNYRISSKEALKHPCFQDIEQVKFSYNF
Calcium-dependent protein kinase 4 (Plasmodium falciparum (isolate 3D7)), sequence (Q8IBS5 whole entry, looked up): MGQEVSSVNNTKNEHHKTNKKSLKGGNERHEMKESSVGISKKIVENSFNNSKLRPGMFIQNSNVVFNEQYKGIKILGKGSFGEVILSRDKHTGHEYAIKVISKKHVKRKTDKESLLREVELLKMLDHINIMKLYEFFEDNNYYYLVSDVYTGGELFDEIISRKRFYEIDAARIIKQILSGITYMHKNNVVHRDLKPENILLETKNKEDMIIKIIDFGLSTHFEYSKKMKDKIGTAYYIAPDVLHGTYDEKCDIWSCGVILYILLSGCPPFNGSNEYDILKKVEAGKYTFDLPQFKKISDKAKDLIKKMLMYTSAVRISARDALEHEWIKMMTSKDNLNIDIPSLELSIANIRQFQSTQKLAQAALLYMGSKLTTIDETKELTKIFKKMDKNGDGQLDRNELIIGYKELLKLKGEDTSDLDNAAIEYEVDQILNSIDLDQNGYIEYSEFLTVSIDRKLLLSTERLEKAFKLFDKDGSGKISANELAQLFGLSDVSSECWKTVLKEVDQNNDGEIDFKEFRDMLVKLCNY
L-lactate dehydrogenase (Plasmodium falciparum (isolate CDC / Honduras)), sequence (Q27743 whole entry, looked up): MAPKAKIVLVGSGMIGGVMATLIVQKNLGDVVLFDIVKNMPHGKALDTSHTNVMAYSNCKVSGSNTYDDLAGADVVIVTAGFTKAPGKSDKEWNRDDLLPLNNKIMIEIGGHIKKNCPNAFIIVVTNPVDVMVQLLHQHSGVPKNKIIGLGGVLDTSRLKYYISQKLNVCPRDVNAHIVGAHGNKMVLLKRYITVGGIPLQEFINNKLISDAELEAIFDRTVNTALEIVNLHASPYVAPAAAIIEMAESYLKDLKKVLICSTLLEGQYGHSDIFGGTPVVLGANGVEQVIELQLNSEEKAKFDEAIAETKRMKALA
Protein kinase 7 (PK7), Plasmodium falciparum 3D7 (PF3D7_0213400), sequence (Q7YTF7 1-343): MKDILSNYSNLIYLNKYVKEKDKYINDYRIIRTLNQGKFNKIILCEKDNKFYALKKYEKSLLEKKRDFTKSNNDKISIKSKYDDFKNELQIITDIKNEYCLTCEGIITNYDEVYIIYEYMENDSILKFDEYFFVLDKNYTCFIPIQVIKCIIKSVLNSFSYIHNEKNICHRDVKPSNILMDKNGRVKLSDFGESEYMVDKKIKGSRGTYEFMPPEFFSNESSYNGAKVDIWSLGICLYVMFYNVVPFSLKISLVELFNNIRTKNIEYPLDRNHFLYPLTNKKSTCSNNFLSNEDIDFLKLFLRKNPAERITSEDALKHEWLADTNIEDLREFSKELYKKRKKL
Calcium-dependent protein kinase 1 (Plasmodium falciparum (isolate 3D7)), sequence (P62344 whole entry, looked up): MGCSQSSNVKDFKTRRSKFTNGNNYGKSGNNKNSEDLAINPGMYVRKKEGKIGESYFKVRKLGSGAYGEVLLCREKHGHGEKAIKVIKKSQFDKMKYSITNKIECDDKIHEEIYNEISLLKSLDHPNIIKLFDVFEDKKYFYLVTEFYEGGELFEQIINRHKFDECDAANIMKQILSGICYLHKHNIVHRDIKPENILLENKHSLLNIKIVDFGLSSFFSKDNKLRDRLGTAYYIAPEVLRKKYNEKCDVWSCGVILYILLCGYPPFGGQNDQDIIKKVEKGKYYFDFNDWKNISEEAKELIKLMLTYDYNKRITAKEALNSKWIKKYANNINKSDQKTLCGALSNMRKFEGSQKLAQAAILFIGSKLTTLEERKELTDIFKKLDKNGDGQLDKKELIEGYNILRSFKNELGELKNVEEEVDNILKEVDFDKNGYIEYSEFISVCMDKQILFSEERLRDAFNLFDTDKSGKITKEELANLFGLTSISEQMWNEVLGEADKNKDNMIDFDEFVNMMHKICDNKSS

For `CC(C)c1ccc(NC(=O)c2ccc(C(=O)NC3CCN(CC4CCCCC4)CC3)cc2)cc1`, the growth inhibition in test [1] is 5%; in test [4], 98% (active). The inhibition is 34% in test [2] and -2% in test [3]. The result in test [5], in test [6], in test [7] and in test [8] was inactive.

As to `O=C(Nc1ccc(-c2cccc(-c3nc4ccc(C(F)(F)F)cc4[nH]3)c2)cc1)Nc1ccc(Cl)c(Cl)c1`, the growth inhibition in test [1] was 23%; in test [4], 98% (active). Also, the figures for the inhibition in test [2] and in test [3] were 42% and 7%, respectively. For the same molecule, the result in test [5], in test [6], in test [7] and in test [8] was inactive.

Regarding `Cc1cnc(NCC2CCCCC2)nc1N[C@@H](CO)C(=O)Nc1ccccc1`, the growth inhibition in test [1] was 56% (active); in test [4], 83% (active). The figures for the inhibition in test [2] and in test [3] were -1% and -3%, respectively. Moreover, the outcome in test [5], in test [6], in test [7] and in test [8] was inactive.

For the molecule `Cc1ccc(-c2csc(C)n2)c(C)c1`, the growth inhibition in test [1] was -3%; in test [4] it was 98% (active). Also, the inhibition in test [2] was 12%; in test [3], 3%. The result in test [5], in test [6], in test [7] and in test [8] was inactive.

For the molecule `c1cncc(Oc2ccc(Nc3ccnc4cc(-c5cccc(CN6CCCCC6)c5)ccc34)cc2)c1`, the growth inhibition was 100% (active) in test [1] and 101% (active) in test [4]. The inhibition in test [2] was 33%; in test [3], 4%. Besides, the result in test [5], in test [6], in test [7] and in test [8] was inactive.

As to `CCOc1ccc(CCC(=O)O)cc1OCC`, the growth inhibition in test [1] was -3%; in test [4], 94% (active). The inhibition was 60% (active) in test [2] and 6% in test [3]. The outcome in test [5], in test [6], in test [7] and in test [8] was inactive.

On to `CCCCN1CCN(CCCCNc2c3ccccc3nc3ccccc23)CC1`, for which the figures for the growth inhibition in test [1] and in test [4] were 5% and 100% (active), respectively. The inhibition was 27% in test [2] and 4% in test [3]. Besides, the result in test [5], in test [6], in test [7] and in test [8] was inactive.

On to `O=C(Nc1ccccc1O)c1ccc(S(=O)(=O)c2ccc(Cl)cc2)cc1`, for which the results for the growth inhibition in test [1] and in test [4] were 85% (active) and 90% (active), respectively. Also, the inhibition was 18% in test [2] and -7% in test [3]. The outcome in test [5], in test [6], in test [7] and in test [8] was inactive.

As for `Cc1nc(-c2ccc(-c3ccc(C(=O)Nc4ccc(Cl)c(N5CCN(C)CC5)c4)cc3)c(C)c2)no1`, the results for the growth inhibition in test [1] and in test [4] were 47% and 101% (active), respectively. Besides, the inhibition was 23% in test [2] and 4% in test [3]. Moreover, the result in test [5], in test [6], in test [7] and in test [8] was inactive.

As for `CCCCCCCN1CC[C@@H](CCCc2ccnc3ccc(OCCN4CCNCC4)cc23)[C@@H](CC)C1`, the growth inhibition is 98% (active) in test [1] and 101% (active) in test [4]. Also, the inhibition in test [2] was 82% (active); in test [3], -2%. Moreover, the result in test [5], in test [6], in test [7] and in test [8] was inactive.

As for `N#Cc1cc(C(=O)Nc2ccccc2)c(N)nc1SCC(=O)Nc1ccc(Br)cc1`, the results for the growth inhibition in test [1] and in test [4] were 66% (active) and 101% (active), respectively. Moreover, the results for the inhibition in test [2] and in test [3] were 11% and 1%, respectively. Also, the result in test [5], in test [6], in test [7] and in test [8] was inactive.

Consider `Nc1ccc(-c2nc3c(ccc4ccccc43)[nH]2)cc1`, for which the figures for the growth inhibition in test [1] and in test [4] were 51% (active) and 84% (active), respectively. The results for the inhibition in test [2] and in test [3] were -21% and -1%, respectively. Also, the outcome in test [5], in test [6], in test [7] and in test [8] was inactive.

On to `Cc1ccc(NC(=O)c2ccc(N3CCN(c4ccncc4)CC3)cc2)cc1F`, for which the values for the growth inhibition in test [1] and in test [4] were 79% (active) and 100% (active), respectively. The figures for the inhibition in test [2] and in test [3] were 47% and -1%, respectively. The outcome in test [5], in test [6], in test [7] and in test [8] was inactive.

With `CC(C)C(NC(=O)c1c(F)cccc1F)C(=O)Nc1ccc(Cc2nc3ccccc3s2)cc1` (stereo not drawn), the growth inhibition was 55% (active) in test [1] and 86% (active) in test [4]. Also, the inhibition is 0% in test [2] and 6% in test [3]. For the same molecule, the result in test [5], in test [6], in test [7] and in test [8] was inactive.

Turning to `Nc1c2nc(-c3c(F)cccc3Cl)[nH]c(=O)c2nc(=O)n1-c1ccccc1`, the growth inhibition was 0% in test [1] and 95% (active) in test [4]. Moreover, the figures for the inhibition in test [2] and in test [3] were 52% (active) and 2%, respectively. Besides, the outcome in test [5], in test [6], in test [7] and in test [8] was inactive.

On to `COCCNCc1nc(-c2ccc3c(Nc4ccc(F)c(O)c4)ccnc3c2)cs1`, for which the growth inhibition in test [1] was 99% (active); in test [4] it was 101% (active). Also, the inhibition in test [2] is -7%; in test [3], 6%. Besides, the result in test [5], in test [6], in test [7] and in test [8] was inactive.

Take `CCCOc1ccc(N2C(N)=NC(N)=NC2(C)C)cc1`: the growth inhibition in test [1] was 2%; in test [4], 97% (active). For the same molecule, the figures for the inhibition in test [2] and in test [3] were 1% and -6%, respectively. Besides, the result in test [5], in test [6], in test [7] and in test [8] was inactive.

For `CC(C)c1ncc(-c2ccncc2)c(C2CCC(CNC(=O)c3ccncc3)CC2)n1` (stereo not drawn), the growth inhibition in test [1] was 49%; in test [4], 85% (active). Also, the inhibition in test [2] is -6%; in test [3], 4%. In addition, the result in test [5], in test [6], in test [7] and in test [8] was inactive.

In the case of `OCC1CCN(Cc2cccc(-c3ccc(-c4nc5ccc(C(F)(F)F)cc5[nH]4)s3)c2)CC1`, the figures for the growth inhibition in test [1] and in test [4] were 90% (active) and 99% (active), respectively. The inhibition is -6% in test [2] and -9% in test [3]. In addition, the outcome in test [5], in test [6], in test [7] and in test [8] was inactive.

Consider `Oc1ccc2nc(N3CCNCC3)nc(NCCCc3ccccc3)c2c1`, for which the growth inhibition in test [1] is 0%; in test [4], 102% (active). Further, the inhibition in test [2] is 14%; in test [3], -4%. Moreover, the result in test [5], in test [6], in test [7] and in test [8] was inactive.

Consider `CC(CO)(CO)NCc1cc2c3ccccc3c(CNC(C)(CO)CO)cc2c2ccccc12`, for which the growth inhibition in test [1] is 98% (active); in test [4] it was 96% (active). Also, the inhibition is 40% in test [2] and 3% in test [3]. Also, the result in test [5], in test [6], in test [7] and in test [8] was inactive.
